From PubChem BioAssay (EPA / NIEHS)
Activity calls are given as the source filed them. The calls were made as follows: active = hit-call score of the fitted dose curve at least 0.9, where 1 is the maximum; inactive = score below 0.9.

System: not listed separately
Experiment: ATG_Oct_MLP_CIS: Attagene CIS-FACTORIAL HepG2 Assay for human Octamer-Binding Transcription Factor (Oct) (AID 2282993)
Settings: HepG2 Attagene cis-factorial Oct reporter, mRNA; actives raise or lower the signal
Summary of the method: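 Transfected HepG2 cells, 24 h treatment. Reporter mRNA quantified by RT-PCR–capillary electrophoresis; bidirectional fitting against DMSO.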

SMILES	outcome	AC50
O=C1C(Cl)=C(Cl)C(=O)C(Cl)=C1Cl	inactive	
N#CCCCCC#N	inactive	
CC1CCC(=O)O1 (centres undefined)	inactive	
C[N+](C)(C)CC(=O)[O-]	inactive	
O=C(NCNC(=O)NC1C(=O)NC(=O)N1CO)NC1C(=O)NC(=O)N1CO (centres undefined)		157 µM (active)
COCC(=O)N(c1c(C)cccc1C)N1CCOC1=O	inactive	
CC(C)CCCCCCCOP(=O)(Oc1ccccc1)Oc1ccccc1	inactive	
CCC1CCC(=O)O1 (centres undefined)	inactive	
C=COCCCl	inactive	
C=CCN(CC=C)C(=O)C(Cl)Cl	inactive	
CC[N+](=O)[O-]	inactive	
CC(Cc1ccc(C(C)(C)C)cc1)CN1C[C@@H](C)O[C@@H](C)C1 (some centres undefined)	inactive	
[Cl-].[Cl-].[Cl-].[Yb+3]	inactive	
CCOC(=O)N(C)N=O	inactive	
CC(C)(O)C#N	inactive	
S=c1[nH]c2ccccc2[nH]1	inactive	
c1ccc(Nc2ccc3ccccc3c2)cc1	inactive	
CSc1nc(N=[N+]=[N-])nc(NC(C)C)n1	inactive	
CC=Cc1ccc2c(c1)OCO2	inactive	
Cc1ccc(OP(=O)(Oc2ccc(C)cc2)Oc2ccc(C)cc2)cc1 (tested in a mixture with another compound)	inactive	
O=S(=O)(c1ccccc1)c1ccccc1	inactive	
CCC(C)c1cc(C(C)(C)C)cc(-n2nc3ccccc3n2)c1O (centres undefined)	inactive	
CC1(C)C(=O)NC(=O)NC1=O	inactive	
CC(=O)/C=C/c1ccccc1	inactive	
c1ccc(P(c2ccccc2)c2ccccc2)cc1	inactive	
CCOC(=O)COc1ccc(Cl)cc1Cl	inactive	
CCN(CC)C(=S)S	inactive	
N#Cc1cccc(C#N)c1	inactive	
N#CC(c1ccccc1)c1ccccc1	inactive	
C[N+](C)=CCl	inactive	

Molecular target: Cellular tumor antigen p53 (Homo sapiens) (UniProt P04637)
Experiment: ATG_p53_CIS: Attagene CIS-FACTORIAL HepG2 Assay for human p53 Transcription Factor (AID 2282994)
Settings: HepG2 p53 cis-element reporter, Attagene mRNA; actives raise or lower the signal
Summary of the method: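 Multiplexed reporter mRNA assay in human HepG2 liver cells; cis-regulated units report endogenous factor activity. Values come from bidirectional curve fitting against DMSO negative control after 24 h treatment.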

Chain of Cellular tumor antigen p53 (Homo sapiens) (P04637 whole entry, looked up): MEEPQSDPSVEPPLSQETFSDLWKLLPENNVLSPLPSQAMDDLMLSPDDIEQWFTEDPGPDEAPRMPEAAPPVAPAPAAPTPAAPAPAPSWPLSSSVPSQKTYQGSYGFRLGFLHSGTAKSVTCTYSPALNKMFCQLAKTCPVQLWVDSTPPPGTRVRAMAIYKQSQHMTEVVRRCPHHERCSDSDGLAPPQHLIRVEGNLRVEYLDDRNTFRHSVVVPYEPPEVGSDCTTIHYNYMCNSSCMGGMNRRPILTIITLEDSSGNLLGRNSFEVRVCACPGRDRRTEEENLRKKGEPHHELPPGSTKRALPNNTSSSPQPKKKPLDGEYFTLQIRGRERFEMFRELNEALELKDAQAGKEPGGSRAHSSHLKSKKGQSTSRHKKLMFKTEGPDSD

SMILES	outcome	AC50
O=C1C(Cl)=C(Cl)C(=O)C(Cl)=C1Cl	inactive	
N#CCCCCC#N	inactive	
CC1CCC(=O)O1 (centres undefined)	inactive	
COc1cc(OC)c(OC)cc1C=O	inactive	
CC(C)c1ccc(O)cc1	inactive	
CC(C)(c1cc(Cl)c(O)c(Cl)c1)c1cc(Cl)c(O)c(Cl)c1		52.1 µM (active)
O=C(NCNC(=O)NC1C(=O)NC(=O)N1CO)NC1C(=O)NC(=O)N1CO (centres undefined)	inactive	
[N-]=[N+]=CC(=O)OC[C@H](N)C(=O)O	inactive	
COCC(=O)N(c1c(C)cccc1C)N1CCOC1=O	inactive	
CC(C)CCCCCCCOP(=O)(Oc1ccccc1)Oc1ccccc1	inactive	
C=COCCCl	inactive	
C=CCN(CC=C)C(=O)C(Cl)Cl	inactive	
CC[N+](=O)[O-]	inactive	
CC(Cc1ccc(C(C)(C)C)cc1)CN1C[C@@H](C)O[C@@H](C)C1 (some centres undefined)	inactive	
[Cl-].[Cl-].[Cl-].[Yb+3]	inactive	
CCOC(=O)N(C)N=O	inactive	
O=CNC(N1CCN(C(NC=O)C(Cl)(Cl)Cl)CC1)C(Cl)(Cl)Cl (centres undefined)		148 µM (active)

SMILES	outcome	AC50
CCC[N+](=O)[O-]	inactive	
CC(C)(O)C#N	inactive	
S=c1[nH]c2ccccc2[nH]1	inactive	
CCCCCc1cc(O)cc(O)c1	inactive	
c1ccc(Nc2ccc3ccccc3c2)cc1	inactive	
CSc1nc(N=[N+]=[N-])nc(NC(C)C)n1	inactive	
CC=Cc1ccc2c(c1)OCO2	inactive	
Cc1ccc(OP(=O)(Oc2ccc(C)cc2)Oc2ccc(C)cc2)cc1 (tested in a mixture with another compound)	inactive	
ClC1=C(Cl)[C@]2(Cl)[C@@H]3[C@@H](Cl)[C@H](Cl)C[C@@H]3[C@@]1(Cl)C2(Cl)Cl	inactive	
O=S(=O)(c1ccccc1)c1ccccc1	inactive	
CCC(C)c1cc(C(C)(C)C)cc(-n2nc3ccccc3n2)c1O (centres undefined)	inactive	
CC1(C)C(=O)NC(=O)NC1=O	inactive	
c1ccc(P(c2ccccc2)c2ccccc2)cc1	inactive	
CCOC(=O)COc1ccc(Cl)cc1Cl	inactive	
N#Cc1cccc(C#N)c1	inactive	
O=C1Nc2ccc(Cl)cc2C(c2ccccc2)=NC1O (centres undefined)	inactive	
N#CC(c1ccccc1)c1ccccc1	inactive	

Read-out: not listed separately
Experiment: BSK_3C_TissueFactor: BioMAP Diversity Plus: 3C Assay for Tissue Factor Biomarker Activity (AID 2282997)
Settings: BioMAP 3C HUVEC, tissue factor biomarker readout; actives raise or lower the signal
Summary of the method: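 HUVEC were treated 24 h, then surface tissue factor measured by ELISA and fitted bidirectionally against DMSO. Parallel SRB total-protein staining assessed overt cytotoxicity at the same time point.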

SMILES	AC50	outcome
O=C1C(Cl)=C(Cl)C(=O)C(Cl)=C1Cl	7 µM (active)	
N#CCCCCC#N		inactive
CC(C)(c1cc(Cl)c(O)c(Cl)c1)c1cc(Cl)c(O)c(Cl)c1	24.2 µM (active)	
COCC(=O)N(c1c(C)cccc1C)N1CCOC1=O		inactive
CC(C)CCCCCCCOP(=O)(Oc1ccccc1)Oc1ccccc1	9.9 µM (active)	
C=CCN(CC=C)C(=O)C(Cl)Cl		inactive
c1ccc(Nc2ccc3ccccc3c2)cc1	32.9 µM (active)	
Cc1ccc(OP(=O)(Oc2ccc(C)cc2)Oc2ccc(C)cc2)cc1 (tested in a mixture with another compound)		inactive
O=S(=O)(c1ccccc1)c1ccccc1		inactive
CC(=O)/C=C/c1ccccc1		inactive

Read-out: not listed separately
Experiment: BSK_3C_uPAR: BioMAP Diversity Plus: 3C Assay for Urokinase-type plasminogen activator receptor (uPAR) Biomarker Activity (AID 2282998)
Settings: BioMAP 3C HUVEC, uPAR biomarker ELISA; actives raise or lower the signal
Summary of the method: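 Readout: ELISA for surface uPAR. System: human umbilical vein endothelial primary cells, 24 h after chemical exposure. Analysis: bidirectional fit, DMSO baseline.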

SMILES	AC50	outcome
O=C1C(Cl)=C(Cl)C(=O)C(Cl)=C1Cl	9.52 µM (active)	
N#CCCCCC#N		inactive
CC(C)(c1cc(Cl)c(O)c(Cl)c1)c1cc(Cl)c(O)c(Cl)c1	9.36 µM (active)	
COCC(=O)N(c1c(C)cccc1C)N1CCOC1=O		inactive
CC(C)CCCCCCCOP(=O)(Oc1ccccc1)Oc1ccccc1	12.1 µM (active)	
C=CCN(CC=C)C(=O)C(Cl)Cl		inactive
c1ccc(Nc2ccc3ccccc3c2)cc1	20 µM (active)	
Cc1ccc(OP(=O)(Oc2ccc(C)cc2)Oc2ccc(C)cc2)cc1 (tested in a mixture with another compound)		inactive
O=S(=O)(c1ccccc1)c1ccccc1		inactive
CC(=O)/C=C/c1ccccc1		inactive
